Test results taken from the supplement of paper PMC6555819.

How the values were obtained:
Assay in all cases: PBM binding z-score (relative to random genomic background probes); higher = stronger binding; sequences stand for … in GC…GCGATTGACAGCGTAGAATGAAGG
[1] = system: FXR:RXRa (NR concentration 270 nM, RXRa partner concentration 90 nM)
Method in brief: (§1)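 The probes on custom Agilent 4×180K protein-binding microarrays were double-stranded, with 34-nt variable regions bearing direct-repeat seeds, single-nucleotide variants, half-site ablations and random human genomic background sequences. Incubation lasted 1 h with ligand-free nuclear receptor dimers in PBS pH 7.4, 2% milk, 0.02% Triton X-100, 1 mM DTT, 0.2 mg/mL BSA and 0.4 mg/ml salmon testes DNA. Antibodies against each partner (one per run) detected bound dimers, and fluorescence scans were regression-normalized. Binding z-scores take the random background probes as reference.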

[2] = system: LXRa:RXRa (NR concentration 270 nM, RXRa partner concentration 90 nM)
Method in brief: as §1

[3] = system: LXRa homodimer (NR concentration 270 nM)
Method in brief: as §1

[4] = system: LXRb:RXRa (NR concentration 270 nM, RXRa partner concentration 90 nM)
Method in brief: as §1

[5] = system: LXRb homodimer (NR concentration 270 nM)
Method in brief: as §1

[6] = system: PPARa:RXRa (NR concentration 270 nM, RXRa partner concentration 90 nM)
Method in brief: as §1

[7] = system: PPARg:RXRa (NR concentration 180 nM, RXRa partner concentration 90 nM)
Method in brief: as §1

[8] = system: PPARg:RXRa 270nM:90nM, anti-RXR (NR concentration 270 nM, RXRa partner concentration 90 nM)
Method in brief: as §1

[9] = system: PPARg:RXRa 30nM:10nM, anti-RXR (NR concentration 30 nM, RXRa partner concentration 10 nM)
Method in brief: as §1

[10] = system: PPARg:RXRa 90nM:30nM, anti-RXR (NR concentration 90 nM, RXRa partner concentration 30 nM)
Method in brief: as §1

[11] = system: PPARg:RXRa DBDmut IVT, anti-RXR (DBD mutation: RXRa K156A/R161A, NR concentration 270 nM, RXRa partner concentration 90 nM)
Method in brief: as §1

[12] = system: PPARg:RXRa IVT, anti-PPARg (NR concentration 270 nM, RXRa partner concentration 90 nM)
Method in brief: as §1

[13] = system: PPARg DBDmut:RXRa IVT, anti-PPARg (DBD mutation: PPARg1 K132A/R137A, NR concentration 270 nM, RXRa partner concentration 90 nM)
Method in brief: as §1

[14] = system: PPARg DBDmut IVT, anti-PPARg (DBD mutation: PPARg1 K132A/R137A, NR concentration 270 nM)
Method in brief: as §1

[15] = system: PPARg homodimer (NR concentration 180 nM)
Method in brief: as §1

[16] = system: PXR:RXRa (NR concentration 270 nM, RXRa partner concentration 90 nM)
Method in brief: as §1

[17] = system: PXR homodimer (NR concentration 270 nM)
Method in brief: as §1

[18] = system: RARa:RXR (NR concentration 270 nM, RXRa partner concentration 90 nM)
Method in brief: as §1

[19] = system: RARa homodimer (NR concentration 270 nM)
Method in brief: as §1

[20] = system: RARb:RXRa (NR concentration 270 nM, RXRa partner concentration 90 nM)
Method in brief: as §1

Sequence	PBM binding z-score [1]	PBM binding z-score [2]	PBM binding z-score [3]	PBM binding z-score [4]	PBM binding z-score [5]	PBM binding z-score [6]	PBM binding z-score [7]	PBM binding z-score [8]	PBM binding z-score [9]	PBM binding z-score [10]	PBM binding z-score [11]	PBM binding z-score [12]	PBM binding z-score [13]	PBM binding z-score [14]	PBM binding z-score [15]	PBM binding z-score [16]	PBM binding z-score [17]	PBM binding z-score [18]	PBM binding z-score [19]	PBM binding z-score [20]
TCTTGTAGAGCAAGCAGGTTAAGAAAGCCTGAGT	-0.159	-0.27	-0.458	-0.282	-1.49	0.415	-0.461	0.511	1.29	1.1	1.77	0.824	-0.533	-0.908	-0.862	-0.144	-0.157	-0.225	-0.639	-0.127
AGTCAAAGTTCATCCAGGTAACGTAAGATATGCT	6.4	6.22	5.22	3.62	1.6	4.82	6.19	6.44	3.61	5.54	0.286	3.48	1.21	1.23	2.63	5.26	8.19	3.69	1.34	4.83
TTACCAAGGTGAGCTGACGTCGTTGATCCAACTC	-0.0042	-0.397	-0.855	-0.446	-0.946	0.149	0.0549	0.41	-0.0176	-0.026	0.771	1.43	-0.733	-0.641	-0.886	-0.363	-0.913	-0.1	-1.03	0.866
TCTAGTTCGTCAAAGGTCACACACTCGAAATGCG	6.15	6.02	4.48	5.55	1.9	5.99	5.62	6.47	5.73	6.28	2.89	3.87	2.7	1.85	3.82	6.15	2.25	6.52	3.27	5.24
CCGACTGAGGCAGAAAGGTTACCATACCATCCGG	0.495	0.563	0.0475	0.877	-0.972	1.82	1.05	1.42	0.27	0.899	-0.0384	-0.0549	-1.78	-0.731	0.893	0.855	-0.109	1.69	0.393	1.62
GCTGCTAAGTCAACTGATGGTCAGCTAAAGCTCG	-0.765	-0.562	-0.539	-0.754	-1.04	-0.555	-0.342	-0.538	-0.793	-0.507	-0.284	-0.667	-2.15	-1.17	-0.917	-0.575	-1.21	-0.177	-1.24	0.174
GCTGCTAGGTCAGGTTGGTCATCTAACGGGTACG	1.59	1.01	0.226	0.755	0.00509	1.45	0.55	1.02	-0.203	0.295	2.9	2.41	-0.672	-0.462	0.986	0.706	-0.262	1.02	-0.199	3.29
CTCGAAAGGTCGGTTGAGGTAAGTATACGGATAA	1.93	1.41	-0.197	1.28	-0.165	2.34	0.4	0.787	0.0171	0.608	-0.106	0.306	-0.141	0.138	0.476	2.45	0.12	1.54	-0.0404	2.64
CCGACAGGGGCAAAGGTTACCATACTCAGTACGA	2.65	2.32	-0.14	2.73	-0.622	4.74	7.39	7.14	5.17	7.95	0.215	3.27	-0.209	-0.953	1.78	3.35	-0.101	5.32	-0.576	2.89
CAAACTAGGTCAAAGGTCATAGTCGAGCCAACCA	7.9	6.85	5.6	6.78	2.18	7.62	14	11.2	12.9	13.1	8.7	9.39	3.36	4.08	5.55	7.06	1.04	8.82	2.53	5.59
CCGACTGGGGTAAGGTTACCATAACGCACAGCCA	0.62	1.11	-0.0991	1.31	-0.565	2.14	2.11	2.5	0.595	1.71	1.25	2.26	-0.489	-1.25	0.783	0.899	-0.126	1.55	0.484	1.3
ATCGAAAGGCCGACGAGGTGAGTATACACCGTTT	0.135	-0.127	-0.565	-0.439	-0.414	-0.0782	0.686	-0.414	-0.0742	-0.119	-0.57	0.479	0.035	0.014	-0.108	-0.0744	-0.0811	0.0866	-0.372	1.33
CCTAGCAGGCCAGGATCACTCAAGCATTTCGCTT	-0.0228	-0.302	-0.315	-0.395	-0.796	-0.414	-0.143	-0.455	-0.969	-0.909	0.271	-0.507	-1.72	-1.21	-0.29	-0.547	-0.646	-0.792	-0.0748	-0.149
ACTAGCAGGCCAAGTTTGGGTCACTGAAACAAAG	0.428	0.0569	-0.409	0.671	-0.515	1.52	0.0239	0.587	-0.227	-0.112	0.913	1.45	-0.659	-0.796	0.506	0.641	-0.0145	1.25	-0.321	2
CGAACCAGGTCAAGGACAGTGAATCTCCGCACGC	4.75	2.98	0.32	2.36	-0.00984	4.52	4.96	4.26	1.28	3.31	4.75	5.44	0.626	1.5	2.06	2.01	0.853	3	0.303	4.04
